TIM10 inh = TIM10 yeast growth inhibition; S. cerevisiae TIM10 strain growth, BacTiter-Glo luminescence, 24 h; inhibition, % at 10 µM; 1.4% of 330,000 active; AID 463195;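 active means inhibition of 40% or more at the single tested concentration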;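 further: wild-type TIM10 isogenic control strain grown at permissive 25 °C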
NALP3 yeast inh = inhibitors of NALP3 inflammasome in yeast; Yeast reconstituted NLRP3/ASC/caspase-1, beta-gal luminescence, 24 h; inhibition, % at 10 µM; 0.39% of 330,000 active;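 active means inhibition of 50% or more; inactive means inhibition below 50%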;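 further: plate controls were induced DMSO wells for no effect and uninduced yeast grown without galactose for full effect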
tim10-1 inh = growth inhibitors of tim10-1 mutant yeast; AID 463190; S. cerevisiae tim10-1 ts strain growth, BacTiter-Glo, 24 h; 2.2% of 330,000 active; inhibition, % at 20 µM;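 active means inhibition of at least 40%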;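 further: mutant grown at 25 °C; 0% = DMSO wells with yeast and 100% = wells holding no yeast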
SKKanGAS inh = blocks kanamycin growth of S. pyogenes SKKanGAS strain. BacTiter-Glo, 6 h. inhibition, % at 7.5 µM. 1.3% of 300,000 active;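 active means mean replicate score, as percent of positive control median, at least 50; inconclusive means mean below 50 but one replicate at or above 50; inactive means mean and every replicate below 50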;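 further: strain carries kanamycin resistance gene driven by streptokinase promoter and grows in 40 µg/ml kanamycin; loss of luminescence reflects streptokinase promoter inhibition or plain growth inhibition; 0% = median of DMSO wells and 100% = positive control at its reference dose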
NALP1 inh = inhibitors of NALP1 inflammasome in yeast | inhibition, % at 10 µM | 0.61% of 280,000 active | S. cerevisiae NALP1/ASC/caspase-1 growth, X-gal OD620, 72 h | AID 2071; in the data active means inhibition mostly above about 24%, no sharp cut-off; inactive means mostly below about 32%
tim23-1 inh = inhibits growth of tim23-1 mutant yeast | AID 463212 | 1.3% of 330,000 active | S. cerevisiae tim23-1 growth, BacTiter-Glo luminescence, 24 h | inhibition, % at 20 µM;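 active means growth inhibition of the mutant yeast at or above 50%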;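 further: temperature-sensitive mutant grown at 25 °C; plate controls were DMSO-treated mutant yeast for no effect and medium wells lacking yeast for full effect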
* marks the source's active call; other numbers are inactive results; ? = inconclusive; nt = no result shown. Sampled rows, rich in hits. Any-hit rate of the full collection: about 4.9%.

SMILES | TIM10 inh | NALP3 yeast inh | tim10-1 inh | SKKanGAS inh | NALP1 inh | tim23-1 inh
CCCCCCCCC(=O)NNC(=O)c1c(O)c2ccccc2n(CCC)c1=O | 10 | 6 | 8 | 117* | 9 | 34
Cc1noc(C)c1C(=O)Nc1ccc(C#N)cc1 | 6 | 5 | 11 | 0 | 12 | 8
CC(C)CSc1nc(N2CCOCC2)c2c(c1C#N)CC(C)(C)SC2 | 7 | 2 | 32 | nt | -1 | 24
CCn1c(O)c(/C=N/N=C/c2ccccc2)c2ccc(C3=NNC(=O)CC3)cc21 | 24 | 14 | 30 | 52* | 13 | 22
O=C(N/N=C\c1cc(Br)ccc1O)c1ccc(S(=O)(=O)N2CCCCC2)cc1 | 26 | 5 | 18 | 106* | 15 | 6
CC(C)Sc1nc(N2CCOCC2)c2c(c1C#N)CC(C)(C)SC2 | 14 | 4 | 22 | 2 | 36* | 29
Cc1ccc2nc(-c3ccccn3)c(NC3CCCC3)n2c1 | 17 | 24 | 30 | 96* | -4 | 23
O=C(Nc1cc(S(=O)(=O)Nc2ccc(Cl)cc2)ccc1N1CCCCC1)c1ccc(F)cc1 | 17 | 0 | 11 | 55* | 33 | 6
COc1ccc(C(c2c(C)[nH][nH]c2=O)c2c(C)[nH][nH]c2=O)cc1Br | 39 | 35 | 14 | -2 | 17 | 35
O=C(NCc1cccc(Cl)c1)c1cnn2c1NC(c1ccco1)CC2C(F)(F)F (stereo unspecified) | 24 | 20 | 26 | 5 | -17 | 26
O=C(O)c1cccnc1SC1CC(=O)N(c2ccccc2)C1=O (stereo unspecified) | -1 | -1 | 1 | -1 | nt | 20
CCN(C(=O)COn1nnc2ccc(S(=O)(=O)N(C)C)cc21)C1CCS(=O)(=O)C1 (stereo unspecified) | 10 | 19 | -6 | nt | nt | 5
Cc1c2c(nc3ccccc13)CCC(C)C2 (stereo unspecified) | -21 | 23 | 13 | -1 | 36* | 8
CN(C)c1ccc(/C=N/NC(=O)CCCO)cc1 | 10 | 13 | -8 | -7 | 12 | 8
Fc1cccc2sc(Nc3nnc(-c4ccccc4)o3)nc12 | 6 | 5 | 1 | 87* | -11 | 7
CC1Cc2cc(/C=C3/SC(=S)NC3=O)ccc2O1 (stereo unspecified) | 31 | 35 | 33 | 12 | nt | 47
Cc1ccnc(NC(=O)CCC(=O)N(CC(=O)NCc2ccccc2)Cc2cccs2)c1 | -3 | 10 | 16 | -2 | 6 | 11
O=C(Nc1ccc(NC(=O)C2CC2)nc1)c1cccs1 | 28 | 0 | 3 | 0 | 32 | 12
O=[N+]([O-])c1cc(Cl)c2cccnc2c1O | 7 | 1 | 10 | 83* | 2 | -38
CC1CC1C(=O)Nc1nc(-c2ccccn2)cs1 (stereo unspecified) | 0 | 29 | 14 | 85* | 6 | 16
CCc1ccc2c(COC(=O)C3CSC4(C)CCC(=O)N34)cc(=O)oc2c1 (stereo unspecified) | 7 | 16 | 21 | nt | nt | 27
O=C(OC1CCCCC1=O)c1cc(S(=O)(=O)N2CCOCC2)ccc1F (stereo unspecified) | 15 | 15 | 25 | -2 | 4 | 20
CCOc1ccc(NC(=S)Nc2cccc3ccccc23)cc1 | 18 | 20 | 36 | 3 | 40* | 12
CC(C)[C@H](NS(=O)(=O)c1ccccc1F)C(=O)NC1CCCCC1 | 9 | 0 | -7 | nt | nt | 8
CC1C/C(=C\c2cccnc2)C(=O)/C(=C/c2cccnc2)C1 (stereo unspecified) | nt | nt | nt | nt | 68* | nt
SMILES | TIM10 inh | NALP3 yeast inh | tim10-1 inh | SKKanGAS inh | NALP1 inh | tim23-1 inh
CC(=O)Nc1ccc(S(=O)(=O)NCCC(=O)OCC(=O)c2cc(C)ccc2C)cc1 | -5 | 2 | -8 | nt | nt | 4
CC1CN(C(=O)COC(=O)Cc2c(Cl)cccc2Cl)CC(C)O1 (stereo unspecified) | 5 | 10 | 9 | nt | nt | 14
Cc1sc2ncnc(N/N=C/c3ccccc3O)c2c1C | nt | nt | nt | 94* | 122 | nt
O=C(O)CCCCCNS(=O)(=O)c1ccc2c(c1)OCCO2 | 4 | 15 | 8 | -12 | 2 | -14
COc1ccc(CC(=O)OC(C)CN2CCOCC2)cc1 (stereo unspecified) | -5 | 18 | -5 | -6 | 29* | -9
CC(C)CN(C(=O)CSc1n[nH]c(-c2cccs2)n1)C1CCS(=O)(=O)C1 (stereo unspecified) | -10 | 18 | -13 | nt | nt | -6
CS(=O)(=O)Nc1ccc(C2=NN(C(=O)c3ccco3)C(c3ccco3)C2)cc1 (stereo unspecified) | -1 | 18 | -6 | 5 | 5 | 7
CC1CCCC(C)N1C(=O)CNCc1ccc2c(c1)OCO2 (stereo unspecified) | 1 | 6 | 13 | -4 | 8 | 19
COC(=O)CSc1nnc(NC(=O)c2ccc3c(c2)OCO3)s1 | -25 | 12 | -5 | 52* | 11 | -6
C=CCSC(=S)NC1CCS(=O)(=O)C1 (stereo unspecified) | 15 | 25 | 10 | 1 | 82* | 27
CCCCNC(=O)c1cc(-c2ccc(OC)cc2)on1 | -8 | 19 | 15 | 4 | 25 | 6
CC(C)(ONC(=O)Nc1ccccc1Cl)C(=O)O | 9 | 7 | 10 | 2 | 30* | 13
O=C(CN1CCCCC1)N/N=C/c1cccc(Cl)c1 | -8 | 13 | -8 | 4 | -19 | -7
Cc1cc(C)c(S(=O)(=O)NCc2ccncc2)c(C)c1 | -29 | 17 | -9 | -4 | 39* | 19
S=C1NC[C@H](CC2CCCCC2)N1CC1CCCCC1 | 38 | 16 | 30 | 61* | 0 | 38
Cc1ccc(CC(=O)Nc2nccs2)cc1C | -13 | 1 | 10 | 0 | 25 | 14
CC(C)(C)NC(=S)N/N=C/c1cc(Br)c(O)c(Br)c1 | 17 | 6 | 25 | 13 | 14 | 35
O=[N+]([O-])c1ccc(O)c(Nc2ncnc3ccccc23)c1 | -9 | 25 | -9 | -1 | 15 | -1
COc1cc(/C=N/NC(=O)c2csc3c2CCCC3)cc(OC)c1O | 4 | -9 | 11 | -12 | 0 | 17
C=CCn1c(COc2ccccc2)nnc1SCC(=O)N/N=C/c1cc(Cl)ccc1O | 11 | 15 | 12 | 63* | 26 | 22
O=C(CN(c1cccc(Br)c1)S(=O)(=O)c1ccccc1)N/N=C/c1cc([N+](=O)[O-])ccc1O | -30 | 13 | 31 | 119* | nt | 25
CCn1c(=O)c(C(=O)NNC(=O)c2ccccc2Br)c(O)c2ccccc21 | 1 | 22 | 13 | 90* | -7 | 25
